ALOX12 inh = ALOX12 (human) lipoxygenase inhibition. P18054. purified 12hLO, xylenol orange hydroperoxide absorbance. Potency, µM (doses to about 108 µM), for the others: at the top dose activity change, negative = inhibition, usual class: inhibitors. hit rate 1.1% among 580,000. AID 1671190
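Hydroperoxide product was detected by ferrous iron/xylenol orange as the 573 to 405 nm absorbance ratio. Arachidonic acid at 40 uM (final) was turned over for 30 min at room temperature by 150 nM human 12hLO, pH 7.0 Hepes buffer, after 15 min compound preincubation.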
Sfp inh = inhibitors of Bacillus subtilis Sfp phosphopantetheinyl transferase; Q9F4F7; Biochemical Sfp PPTase activity, qHTS; Potency, µM, for the others: largest response in the series, negative = inhibition, hits mostly inhibitors; hit rate 3.5% among 310,000; AID 1490;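 note: the enzyme is Sfp with the accession as filed and its product quenches rhodamine fluorescence; 0% = enzyme reaction without inhibitor and -100% = no enzyme wells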
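Compounds were incubated with enzyme (final 15 nM) for 15 min at room temperature before substrate addition started the reaction. Fluorescence at 525 nm excitation, 598 nm emission was recorded immediately and after 30 minutes.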
VDR inhibitor = blocks the human vitamin D receptor; P11473; VDR-SRC2-3 peptide fluorescence polarization, 2 h; Potency, µM, for inactives: max response, negative = inhibition, most hits filed as inhibitors; hit rate 0.93% among 400,000; AID 504847
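Inhibition of the VDR/SRC2-3 peptide interaction is quantified by fluorescence polarization. Compounds (23 nl, pintool) incubate with the reagents for 2 hours at ambient room temperature.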
PLK1 PBD block = PLK1 (human) polo-box domain binding inhibition. P53350. Plk1 PBD binding of FITC phosphopeptide, fluorescence polarization. Potency, µM, for inactives: max response, negative = inhibition, most hits filed as inhibitors. hit rate 2.8% among 360,000. AID 720504; note: series mostly up to about 57 µM; nearly all actives have a fitted effect of over 65% in size
Target sequence (P53350 whole entry, looked up, the tested form may be a part): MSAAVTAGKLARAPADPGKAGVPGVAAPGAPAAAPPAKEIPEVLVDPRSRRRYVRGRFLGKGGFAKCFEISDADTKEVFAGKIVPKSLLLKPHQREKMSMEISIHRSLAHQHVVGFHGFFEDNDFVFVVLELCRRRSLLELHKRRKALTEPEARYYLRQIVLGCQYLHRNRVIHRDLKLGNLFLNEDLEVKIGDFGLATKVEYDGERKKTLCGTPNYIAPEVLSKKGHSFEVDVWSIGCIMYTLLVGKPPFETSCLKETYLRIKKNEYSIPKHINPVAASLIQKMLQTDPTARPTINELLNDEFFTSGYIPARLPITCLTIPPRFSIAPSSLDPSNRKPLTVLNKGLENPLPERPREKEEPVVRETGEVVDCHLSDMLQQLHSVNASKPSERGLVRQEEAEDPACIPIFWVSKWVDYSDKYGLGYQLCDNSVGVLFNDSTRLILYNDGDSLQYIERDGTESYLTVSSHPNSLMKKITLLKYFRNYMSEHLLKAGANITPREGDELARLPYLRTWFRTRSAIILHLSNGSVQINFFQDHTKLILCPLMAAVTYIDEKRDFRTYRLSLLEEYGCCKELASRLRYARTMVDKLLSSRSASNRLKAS
An asterisk follows results filed as active; ? = inconclusive; / = no result shown; ! = not confirmed by another sample; [ ] = dose if it differs, or a comment. Rows were chosen to be rich in hits. Some 4.2% of all compounds tested hit in one or more screens of this group. Calls come from the whole dose curve; as a rule, active = well fitted curve in the direction sought with a large enough effect; inconclusive = small, poorly fitted or top-dose-only effect, or another doubt; inactive = no such curve, though single readings can be large; an effect the other way counts as inactive or inconclusive. Unless noted, % is set by controls: 0 for no effect and ±100 for the full control effect; potency is the fitted concentration of half-maximal effect.

SMILES	ALOX12 inh	Sfp inh	VDR inhibitor	PLK1 PBD block
CCCC(c1c(C)n(C)n(-c2ccccc2)c1=O)c1c(C)n(C)n(-c2ccccc2)c1=O	0%	24%	-24%	2.4µM*
CCOC(=O)C(CN1CCCC1)c1ccccc1 (stereo not given)	?	/	-10%	-9%
COc1ccc(CN(C)CC(=O)Nc2ccc(SC(F)F)cc2)cc1OC	0%	4%	-19%	27µM*
Oc1ccc(-c2nc3ccccn3c2Nc2ccc3c(c2)OCCO3)cc1	-20%	/	16%	/
CCCCn1c(N)c(N(CC(C)C)C(=O)CN2C(=O)c3ccccc3C2=O)c(=O)[nH]c1=O	-4%	/	-5%	1%
CC(=O)Oc1cc2c(C(C)=O)coc2c2ccccc12	9%	-2%	7%	-8%
Cc1cc(N(C)C)ccc1N=Nc1ccc2ncccc2c1	?	45µM*	-9%	?
CN(C)C(=O)CSc1nnc([C@H](Cc2ccccc2)NC(=O)OC(C)(C)C)o1	167%	-5%	-9%	27µM*
NNc1nc(-c2ccccc2Cl)nc2ccccc12	-6%	?	-16%	-4%
O=C(CNC(=O)c1ccccc1)Oc1cccc(Cl)c1	0%	/	13%	7.5µM*
CN(C)c1ccc(N=Nc2cccc3ccoc23)cc1	0%	45µM*	-14%	1%
Cc1cccc(C(=O)NC(=S)Nc2ccccc2C(F)(F)F)c1	16µM*	2%	-25%	2%
Cc1ccccc1NC(=O)CCN1C(=O)c2ccccc2C1=O	0%	18%	-2%	-9%
O=C(Cc1ccccc1)NN1C(=O)C2C3C=CC(C4CC34)C2C1=O (stereo not given)	-12%	27%	-5%	-4%
O=Nc1ccc(NOC(=O)c2ccccc2)cc1	-7%	1%	-7%	-4%
O=C(CSc1nc2ccccc2s1)Nc1cc(S(=O)(=O)N2CCOCC2)ccc1O	22µM*	-16%	?	11µM*
Cc1cc(O)c(C(C)C)cc1N=Cc1ccc([N+](=O)[O-])cc1	?	/	50µM*	-23%
CCOc1ccc2nc(SCc3ccccc3C#N)sc2c1	9%	-3%	-23%	0%
CC(NCC1(N2CCOCC2)CCCCC1)C(=O)Nc1ccc(Cl)cc1Cl (stereo not given)	-24%	56µM*	-9%	-2%
CCc1nc2ccccc2n1CCCCOc1cccc(C)c1	40µM*	/	11%	/
CCC(CC)C(=O)c1c[nH]c(C(=O)NCc2ccccn2)c1	?	12%	18%	1%
CC1(C)CC(=O)C2=C(C1)OC(N)=C(C#N)C2c1ccoc1 (stereo not given)	4%	7%	5%	4%
Cc1ccc2nc(N(CCCN(C)C)C(=O)c3ccc(S(=O)(=O)N4CCc5ccccc5C4)cc3)sc2c1	119%	50µM*	15%	5%
O=C(N/N=C/C(Br)=C/c1ccccc1)c1ccccc1F	19%	-12%	?	?
COC(=O)C1C(c2ccccc2)C(C(=O)N2CCN(C)CC2)C1c1ccccc1 (stereo not given)	0%	7%	12%	-13%
SMILES	ALOX12 inh	Sfp inh	VDR inhibitor	PLK1 PBD block
COCC(=O)N(Cc1cc2ccc(C)cc2[nH]c1=O)c1ccccc1C	?	29%	6%	-9%
C=CCN(Cc1ccc(Cl)s1)C(=O)CNC(=O)CNC(=O)c1ccc(Cl)cc1Cl	36%	/	-3%	-9%
COc1cccc(-c2noc(CN(C)S(=O)(=O)c3ccc(C)cc3)n2)c1	-7%	/	/	/
S=C(c1ccc(-c2cc(Cl)ccc2Cl)o1)N1CCOCC1	?	25µM*	-6%	-13%
CCS(=O)(=O)C1=NN2C(=N)/C(=C\c3ccc(SCc4ccco4)o3)C(=O)N=C2S1	35µM*	20µM*	12%	?
N#CC1=C(S)N(c2ccc(F)cc2)C(c2ccco2)NC1=O (stereo not given)	45µM*	22µM*	?	?
CCNC(=S)N/N=C/c1ccc(F)cc1	?	-1%	/	/
Cc1ccc(NC(=O)COC(=O)C2CC2)cc1Cl	-14%	/	-29%	4%
CCN1/C(=C/c2ccc3cc(C)ccc3[n+]2CC)Sc2cc(C)c(C)cc21	50µM*	25µM*	7%	5%
COc1ccccc1/C=N/Nc1nncc2ccccc12	10%	?	-1%	-8%
Cc1ccc(Nc2nc(C)c(NC(=O)c3ccc(C)cc3)c(Nc3ccc(C)cc3)n2)cc1	?	/	-2%	/
O=C(COC(=O)/C=C/c1ccccc1)NCc1ccc(Cl)cc1	7%	1%	-16%	7%
c1ccc(Cc2nnc3sc(-c4ccncc4)nn23)cc1	?	-67%	4%	?
CCNc1cc2n(c(=O)n1)CCc1cc(OC)c(OC)cc1-2	3%	10%	-10%	0%
CCC(/C=N/NC(=O)C(=O)N/N=C/C(CC)CC)CC	1%	7%	12%	-12%
CCN1/C(=C/c2ccc3cc(C)ccc3[n+]2CC)Sc2ccccc21	45µM*	11µM*	4%	11%
Cc1ccc(S(=O)(=O)Nc2ccc3ccccc3c2[N+](=O)[O-])cc1	?	/	-16%	30µM*
Cc1csc(NC(=O)c2nc3nccc(C)n3n2)n1	?	5%	-27%	3.4µM*
COCC(=O)O[C@]1(CCN(C)CCCc2nc3ccccc3[nH]2)CCc2cc(F)ccc2[C@@H]1C(C)C	11µM*!	-16%	0%	-5%
CC1CCc2nc(-c3cc4ccc(O)cc4oc3=O)sc2C1 (stereo not given)	/	/	-18%	/
Cc1ccc(NC(=O)NCCc2ncc(C)n2C2CCC2)cc1C	74%	/	/	/
COc1ccc(C(=O)NCC(c2ccc3c(c2)OCO3)N2CCOCC2)cc1 (stereo not given)	-19%	/	-7%	/
O=C(NCC1CCOCC1)c1cc(COc2ccc(F)cc2F)on1	2%	5%	6%	-11%
COc1ccc(CNC(=O)c2ccc(CNS(=O)(=O)c3ccc(OC)cc3)cc2)cc1	-8%	/	-27%	/
O=C(C=Cc1cccs1)c1ccccc1	-19%	/	?	-4%
COc1ccc(C(=O)Nc2cccc(-c3nc4cc(C)ccc4o3)c2)cc1OC	-3%	/	/	/
O=C(O)C1CN(c2nc(Cl)ccc2[N+](=O)[O-])C1	-14%	17%	-10%	-16%
C=C(CCC(=O)c1ccccc1)C(=O)c1ccccc1	-15%	-19%	45µM*	-12%
Cc1ccc(OCCCC(=O)Nc2cc(S(=O)(=O)N3CCOCC3)ccc2N2CCOCC2)cc1	-32%	/	7%	1%
CN(C)c1ccc2c(-c3ccccc3)c3ccc(=[N+](C)C)cc-3oc2c1	/	?	45µM*	/

Source: PubChem BioAssay (National Center for Advancing Translational Sciences (NCATS))
